These results are taken from PubChem BioAssay (NCI).

Test systems include HCT-15 colon; HT29 colon; SNB-75 CNS; SNB-19 CNS; U251 CNS; PC-3 prostate; SK-MEL-5 melanoma; UACC-62 melanoma; LOX IMVI melanoma; SK-MEL-28 melanoma.
Common to all, as to assay: NCI-60 one-dose screen, 48 h (100 = growth as untreated, 0 = no growth, -100 = all killed)
Common to all, as to conditions: 10 µM unless noted

The panel holds about 83,000 compounds, 20% with a hit somewhere; the sample as a whole holds those more often.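 Method: cells in 96-well plates; compound added at one concentration; 48 h incubation; percent growth measured; values under 10 scored active.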 Values without a mark were called inactive. Active and inactive are the calls of the source.

With `CSc1nc2ccc(C)cc2cc1/C=C1/C=C(c2ccccc2)NC1=O`, the growth is 57.4% with HCT-15 colon; 57.6% in the assay with HT29 colon; 26.4% with SNB-75 CNS; 67.3% in the assay with SNB-19 CNS; 16.3% in the assay on U251 CNS; 68.4% in the assay on PC-3 prostate. Further, the growth in the assay on SK-MEL-5 melanoma was 80.4%; with UACC-62 melanoma it was 71.9%; in the assay with LOX IMVI melanoma, 45.3%; in the assay with SK-MEL-28 melanoma it was 79.1%.
Regarding `CCCCNC(=O)c1ccc2c(c1)nc(-c1ccccc1)n2C1CCCCC1`, the growth is 72.5% in the assay on HCT-15 colon; 50.3% in the assay on HT29 colon; 114% in the assay on SNB-75 CNS; 110% in the assay on SNB-19 CNS; 99% in the assay with U251 CNS; 90.9% in the assay with PC-3 prostate. Moreover, the growth is 93.7% in the assay on SK-MEL-5 melanoma, 87.3% in the assay on UACC-62 melanoma, 92.6% in the assay with LOX IMVI melanoma and 106% in the assay with SK-MEL-28 melanoma.
Regarding `NC(=O)c1ccccc1OCC(=O)Nc1ccc(Cl)c(Cl)c1`, the growth was 102% with HCT-15 colon; 113% in the assay with HT29 colon; 83.3% in the assay with SNB-75 CNS; 93.2% with SNB-19 CNS; 97.3% in the assay with U251 CNS; 106% in the assay with PC-3 prostate. Moreover, the growth was 99.9% in the assay on SK-MEL-5 melanoma, 83.3% with UACC-62 melanoma, 108% with LOX IMVI melanoma and 107% in the assay with SK-MEL-28 melanoma.
On to `CSc1ccc2c3c(n(CCCn4ccnc4)c(=O)c2c1)-c1ccccc1C3=O`, for which the growth with HCT-15 colon was 61.1%; in the assay with HT29 colon it was 27.1%; in the assay on SNB-75 CNS it was 51.6%; in the assay on SNB-19 CNS it was 33.2%; with U251 CNS it was 12.7%; with PC-3 prostate it was 45.6%. Moreover, the growth was 19.5% in the assay with SK-MEL-5 melanoma, 19.8% with UACC-62 melanoma, 1.75% (active) in the assay with LOX IMVI melanoma and 78.5% with SK-MEL-28 melanoma.
Turning to `CCOC(=O)C1=C(CC(O)c2ccc(OC)cc2OC)NC(=O)NC1c1ccccc1` (stereo not given), the growth with HCT-15 colon is 110%; in the assay on HT29 colon, 100%; in the assay on SNB-75 CNS it was 87.3%; with SNB-19 CNS, 99.8%; in the assay with U251 CNS it was 106%; in the assay with PC-3 prostate, 95.3%. The growth in the assay on SK-MEL-5 melanoma was 95.5%; in the assay with UACC-62 melanoma, 89.8%; in the assay with LOX IMVI melanoma, 94.5%; in the assay with SK-MEL-28 melanoma, 115%.
Regarding `N#Cc1nn(-c2cc(=O)[nH]c3ccc(Br)cc23)c(N)c1C#N`, the growth was 99.3% with HCT-15 colon; 94.8% in the assay on HT29 colon; 87.3% in the assay on SNB-75 CNS; 105% in the assay on SNB-19 CNS; 106% in the assay with U251 CNS; -86.9% (active) with PC-3 prostate. Moreover, the growth in the assay with SK-MEL-5 melanoma is 101%; in the assay with UACC-62 melanoma, 86.6%; with LOX IMVI melanoma, 102%; in the assay with SK-MEL-28 melanoma, 101%.
With `COCCOC(C)C(/C=N/NC(N)=S)=N/NC(N)=S` (stereo not given), the growth in the assay with HCT-15 colon is 51.8%; with HT29 colon, 39.5%; in the assay with SNB-75 CNS it was 120%; in the assay on SNB-19 CNS, 92.8%; in the assay on U251 CNS, 48.5%; in the assay with PC-3 prostate it was 27.9%. The growth in the assay with SK-MEL-5 melanoma was 60.8%; in the assay on UACC-62 melanoma, 67.1%; in the assay on LOX IMVI melanoma it was 51.1%; in the assay on SK-MEL-28 melanoma it was 90.1%.
As to `C#COc1cccc(Nc2ncnc3cc(NC(=O)[C@H](C)Cl)ccc23)c1`, the growth is 9.91% [6.25 µM] (active) in the assay on HCT-15 colon; 1.38% [6.25 µM] (active) with HT29 colon; 3.55% [6.25 µM] (active) in the assay on SNB-75 CNS; 19.3% [6.25 µM] in the assay on SNB-19 CNS; 3.14% [6.25 µM] (active) with U251 CNS; 95.3% [6.25 µM] in the assay with PC-3 prostate. Moreover, the growth with SK-MEL-5 melanoma is 9.1% [6.25 µM] (active); in the assay on UACC-62 melanoma, 22.1% [6.25 µM]; with LOX IMVI melanoma it was 5.47% [6.25 µM] (active); in the assay on SK-MEL-28 melanoma, 29.4% [6.25 µM].
As to `COc1ccc(-c2nc(SCC(=O)Nc3nc4ccc(C)cc4s3)[nH]c(=O)c2C#N)cc1OC`, the growth is 104% in the assay with HCT-15 colon; 107% in the assay on HT29 colon; 60.4% with SNB-75 CNS; 101% in the assay with SNB-19 CNS; 104% in the assay on U251 CNS; 93.2% with PC-3 prostate. Moreover, the growth in the assay on SK-MEL-5 melanoma was 97.7%; in the assay with UACC-62 melanoma, 94.4%; in the assay with LOX IMVI melanoma, 90.4%; with SK-MEL-28 melanoma, 108%.
For `Cc1nc2sc(C(=O)Nc3cccc(Cl)c3C)c(N)c2cc1C(=O)/C=C/c1ccccc1`, the growth in the assay with HCT-15 colon is -66.4% (active); in the assay on HT29 colon, -58.6% (active); in the assay with SNB-75 CNS it was 12.6%; in the assay on SNB-19 CNS, -41.8% (active); in the assay with U251 CNS, -73.6% (active); in the assay on PC-3 prostate it was 0.225% (active). The growth was -10.8% (active) in the assay with SK-MEL-5 melanoma, 2.03% (active) in the assay on UACC-62 melanoma, -75.8% (active) with LOX IMVI melanoma and 27.3% with SK-MEL-28 melanoma.
As for `CNC(=O)c1cc(Oc2ccc3c(c2)sc2nc(-c4ccc(NC(=O)[C@@H](NC(=O)OC)C(C)C)cc4)cn23)ccn1`, the growth in the assay on HCT-15 colon is 73.2%; in the assay with HT29 colon, 72.1%; in the assay on SNB-75 CNS, 99.5%; in the assay with SNB-19 CNS, 91.1%; in the assay with U251 CNS, 81.6%; in the assay on PC-3 prostate, 40.2%. The growth in the assay on SK-MEL-5 melanoma was 5.33% (active); in the assay with UACC-62 melanoma it was 42.9%; in the assay with LOX IMVI melanoma, 67.2%; with SK-MEL-28 melanoma it was 75.7%.
On to `COc1cc2ncnc(Nc3ccc(F)c(Cl)c3)c2cc1OCC(=O)N1CCOCC1`, for which the growth was 96.6% in the assay with HCT-15 colon; 91.8% in the assay with HT29 colon; 102% with SNB-75 CNS; 86% in the assay with SNB-19 CNS; 102% with U251 CNS; 94.3% in the assay with PC-3 prostate. In addition, the growth was 98.4% in the assay with SK-MEL-5 melanoma, 86.6% in the assay on UACC-62 melanoma, 97.8% with LOX IMVI melanoma and 106% with SK-MEL-28 melanoma.
With `CN(C)CCCC1(c2ccc(F)cc2)OCc2cc(-c3csc4ccccc34)ccc21` (stereo not given), the growth in the assay on HCT-15 colon was -59.7% (active); with HT29 colon, -29.2% (active); with SNB-75 CNS it was 29.7%; in the assay with SNB-19 CNS it was -35.6% (active); in the assay with U251 CNS, -57.1% (active); in the assay on PC-3 prostate it was 30%. Moreover, the growth in the assay on SK-MEL-5 melanoma is -45.7% (active); in the assay with UACC-62 melanoma it was -86.3% (active); in the assay on LOX IMVI melanoma, -97.9% (active); in the assay on SK-MEL-28 melanoma it was -84% (active).
